Source: PubChem
FBW7 act – activators of human E3 ligase FBW7; 650,000 compounds, 0.13% hits; AlphaScreen FBW7–phospho-cyclin E peptide binding, activator screen; Q969H0; normalized activity (activation), % at 26.1 µM; in the data active means normalized activity above about 1.9%;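 further: purified mutant Fbw7 with reduced substrate affinity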
TEAD-YAP block – TEAD-YAP interaction inhibition; 640,000 compounds, 1.4% hits; inhibition, % at 9.12 µM; HEK-TIYL cells, TEAD-Gal4/YAP UAS-luciferase luminescence; in the data active means inhibition above about 32%;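 further: 0% = median of test compound wells and 100% = reference inhibitor wells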
MITF primary – human MITF inhibition, primary screen; O75030; AlphaScreen MITF homodimerization, bead proximity signal; inhibition, % at 2.6 µM; 650,000 compounds, 0.91% hits; AID 1259374; in the data active means inhibition above about 50%;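 further: 0% = vehicle wells with protein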
GPR151 activ – human GPR151 activation; 650,000 compounds, 1% hits; activation, % at 11.2 µM; PathHunter beta-arrestin GPR151 cells, luminescence; in the data active means activation above about 4.9%;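 further: 0% = median of compound wells and 100% = cells with positive control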
The depositor's hits bear a star; ! = repeats disagree. Rows were chosen to be rich in hits. Some 3.5% of all compounds tested hit in one or more screens of this group.

SMILES | FBW7 act | TEAD-YAP block | MITF primary | GPR151 activ
O=C(O)c1ccc2c(c1)C(=O)N(Nc1ccccc1[N+](=O)[O-])C2=O | 0 | 48* | 24 | -2
Cc1ccc(-n2c(=O)[nH]c3c(C(N)=O)nc(-c4ccccc4C)nc32)cc1 | 0 | -2 | 13 | -1
CCOc1ccc(NS(=O)(=O)c2cc([N+](=O)[O-])ccc2Cl)cc1 | 0 | -2 | 3 | -2
Cc1ccc(OCC(=O)Nc2cccc(O)c2)cc1C | 0 | 1 | 8 | 0
CCC(C(=O)O)N1C(=O)/C(=C\c2ccc(C)o2)SC1=S (stereo not drawn) | 0 | 0 | 62* | -1
Cc1ccnc(NC2c3ccccc3C(=O)N2Cc2ccccc2)c1 (stereo not drawn) | 0 | -1 | -11 | 5
NC(=O)COc1ccc(Cl)cc1C1C2=C(CCCC2=O)OC2=C1C(=O)CCC2 | 0 | 10 | 3 | 2
Cc1ccc(N2C(N)=C(C#N)C(c3cc(Br)cs3)C3=C2CCCC3=O)cc1 (stereo not drawn) | 0 | 34* | 3 | 1
COC(=O)c1c2c(n3cc4ccccc4cc13)C(=O)c1ccccc1C2=O | 0 | -5 | 87* | 1
O=C(Nc1c2c(nn1-c1ccc(F)cc1)CSC2)c1cc([N+](=O)[O-])ccc1Cl | 0 | 86* | 4 | 0
CCCCCCC1(O)C(C)C(c2ccc(N(C)C)cc2)NC(c2ccc(N(C)C)cc2)C1C (stereo not drawn) | -1 | -11 | 61* | 0
CNc1nc2c(c(=O)n(C)c(=O)n2C)n1Cc1ccccc1Cl | 0 | 29 | 5 | 1
CC(C)(C)OC(=O)N1CCc2c(cnn2-c2cccc(C(=O)Nc3ccc(N4CCOCC4)cc3)c2)C1 | 4.1* | 1 | 12 | -1
O=C(Nc1ccc(Br)cc1)c1ccc(F)c(S(=O)(=O)NCC2CCCO2)c1 (stereo not drawn) | 0 | 50* | 1 | 1
COc1cc(C(=O)c2cc(Br)ccc2N)cc(OC)c1OC | 0 | 51* | 13 | 0
COc1ccc(C2=NOC(C(=O)NCc3ccc(F)cc3)C2)cc1OC (stereo not drawn) | 0 | 50* | 8 | 1
O=C(CN1CCCC(COCc2ccccc2)C1)NCc1ccccc1Cl (stereo not drawn) | 0 | 2 | 42 | 0
CCOc1ccc(Br)cc1C(=O)N/N=C/c1cccs1 | 0 | 55* | 22 | -1
O=C(NCc1cccs1)C1CC12CCN(Cc1cn[nH]c1-c1ccccc1)CC2 (stereo not drawn) | 0 | 2 | 14 | -1
Cc1ncn(-c2ccc(Nc3nccc(-c4cccc(S(C)(=O)=O)c4)n3)cc2)n1 | 0 | 47* | -6 | 0
COc1cc2c(cc1OC)C(COc1ccc([N+](=O)[O-])cc1)N(C(=O)c1ccc3c(c1)OCO3)CC2 (stereo not drawn) | 2.1* | 1 | 11 | -1
CC1=NN(c2nc(-c3ccc(C)cc3)cs2)C(=O)C1C(c1ccccc1)C(C#N)C(N)=O (stereo not drawn) | 0 | 75* | -16 | 3
CC(=O)Nc1nc(-c2ccc3c(c2)CCN3S(C)(=O)=O)c(C)s1 | 0 | 52* | 11 | 1
CCCNc1nc(Nc2ccncc2)nc2c1ncn2-c1ccsc1 | 0 | 56* | -4 | 0
COC(=O)c1ccc(NC(=O)c2cc(OC(C)=O)cc(OC(C)=O)c2)cc1 | 0 | 45* | 2 | 1
SMILES | FBW7 act | TEAD-YAP block | MITF primary | GPR151 activ
O=C(CN(c1ccccc1)S(=O)(=O)c1ccccc1)N1CCOCC1 | 0 | 12 | 0 | 0
CN(C)c1ccc(Nc2nc(-c3cccs3)cs2)cc1 | 0 | 70* | 14 | -2
CNC(=O)c1ncccc1Nc1cc(Nc2ccc3c(c2)NC(=O)C3)ncc1C(F)(F)F | 0 | -8 | 8 | -1
COc1ccccc1-n1c(SCC(=O)Nc2ccc(C)cc2)nnc1-c1ccncc1 | 0 | 4 | -16 | -1
c1ccc(-n2cnc3c(NCc4nc5ccccc5[nH]4)nc(N4CCC(N5CCOCC5)CC4)nc32)cc1 | 0 | 44* | 8 | -1
CCCOc1ccc(C(Nc2ccccn2)c2ccc3cccnc3c2O)cc1 (stereo not drawn) | 0 | 21 | 19 | -2
Cc1cc(F)c(F)cc1C(=O)N1CCN(c2cc(C)c([N+](=O)[O-])cc2F)CC1 | 0 | -7 | 6 | 1
O=C1/C(=C\c2ccco2)N2CCC1CC2 | 0 | -1 | 20 | 1
COc1ccc(CCNC(=O)c2ccc3c(=O)n(Cc4ccco4)c(=S)[nH]c3c2)cc1OC | 0 | -8 | -5 | -1
O=C(CCl)N(Cc1cccs1)c1ccc2c(c1)OCCO2 | 0 | 37* | 3 | -1
COc1ccccc1C1C2CN(Cc3ccccc3)CC=C2C(C#N)=C(N)C1(C#N)C#N (stereo not drawn) | 1.9* | 7 | 4 | 0
COc1ccc(/C=N/NC(=O)c2cccnc2)cc1CN1CCN(c2ccc(F)cc2)CC1 | 0 | 3 | 8 | 0
CCCCOC(=O)C1=C(C)NC2=C(C(=O)CC(c3ccccc3)C2)C1c1ccc(OCCC)c(OC)c1 (stereo not drawn) | 0 | 3 | -13 | 0
